Active and inactive are the calls of the source.

Here are results for 4 molecules from PubChem BioAssay.

A short description of experiment [1]: small molecules captured by biotinylated probe aFSTL3 – biochemical, small-molecule microarray, fluorescence 635/667, stem cell growth factor project, primary screen (AID 1064).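 Note: measures binding of the biotinylated anti-FSTL3 antibody to printed compounds.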 To be noted: higher = more signal.
Experiment [2] can be described thus: binders from COS7 lysate, DM2A8 probe, primary screen, torsin A project, cell lysate, small-molecule microarray, fluorescence 635/667 (AID 1065). To be noted: higher = more signal, COS7 lysate expressing mutant human TOR1A.
Experiment [3] in a line: small molecules captured by biotinylated probe aFGF2 – biochemical, small-molecule microarray, fluorescence 635/667, stem cell growth factor project, primary screen (AID 1067).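 Note: measures binding of biotinylated aFGF2 protein to printed compounds on slides; z-score merges feature fluorescence and signal-to-noise across triplicate slides.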 To be noted: higher = more signal.
A short description of experiment [4]: small molecules captured by biotinylated probe aFGF10 – biochemical, small-molecule microarray, fluorescence 635/667, stem cell growth factor project, primary screen (AID 1071).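 Note: score merges 667 nm spot intensity and signal to noise from triplicate slides.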 To be noted: higher = more signal.
The target in experiment [5] is Neurogenic locus notch homolog protein 2 (Homo sapiens) (UniProt Q04721). Put plainly: small molecules binding Notch2 protein – biochemical, small-molecule microarray, 635 nm fluorescence, stem cell growth factors, primary screen (AID 1073). To be noted: higher = more signal.
Sequence of Neurogenic locus notch homolog protein 2 (Homo sapiens) (Q04721 whole entry, looked up, canonical isoform): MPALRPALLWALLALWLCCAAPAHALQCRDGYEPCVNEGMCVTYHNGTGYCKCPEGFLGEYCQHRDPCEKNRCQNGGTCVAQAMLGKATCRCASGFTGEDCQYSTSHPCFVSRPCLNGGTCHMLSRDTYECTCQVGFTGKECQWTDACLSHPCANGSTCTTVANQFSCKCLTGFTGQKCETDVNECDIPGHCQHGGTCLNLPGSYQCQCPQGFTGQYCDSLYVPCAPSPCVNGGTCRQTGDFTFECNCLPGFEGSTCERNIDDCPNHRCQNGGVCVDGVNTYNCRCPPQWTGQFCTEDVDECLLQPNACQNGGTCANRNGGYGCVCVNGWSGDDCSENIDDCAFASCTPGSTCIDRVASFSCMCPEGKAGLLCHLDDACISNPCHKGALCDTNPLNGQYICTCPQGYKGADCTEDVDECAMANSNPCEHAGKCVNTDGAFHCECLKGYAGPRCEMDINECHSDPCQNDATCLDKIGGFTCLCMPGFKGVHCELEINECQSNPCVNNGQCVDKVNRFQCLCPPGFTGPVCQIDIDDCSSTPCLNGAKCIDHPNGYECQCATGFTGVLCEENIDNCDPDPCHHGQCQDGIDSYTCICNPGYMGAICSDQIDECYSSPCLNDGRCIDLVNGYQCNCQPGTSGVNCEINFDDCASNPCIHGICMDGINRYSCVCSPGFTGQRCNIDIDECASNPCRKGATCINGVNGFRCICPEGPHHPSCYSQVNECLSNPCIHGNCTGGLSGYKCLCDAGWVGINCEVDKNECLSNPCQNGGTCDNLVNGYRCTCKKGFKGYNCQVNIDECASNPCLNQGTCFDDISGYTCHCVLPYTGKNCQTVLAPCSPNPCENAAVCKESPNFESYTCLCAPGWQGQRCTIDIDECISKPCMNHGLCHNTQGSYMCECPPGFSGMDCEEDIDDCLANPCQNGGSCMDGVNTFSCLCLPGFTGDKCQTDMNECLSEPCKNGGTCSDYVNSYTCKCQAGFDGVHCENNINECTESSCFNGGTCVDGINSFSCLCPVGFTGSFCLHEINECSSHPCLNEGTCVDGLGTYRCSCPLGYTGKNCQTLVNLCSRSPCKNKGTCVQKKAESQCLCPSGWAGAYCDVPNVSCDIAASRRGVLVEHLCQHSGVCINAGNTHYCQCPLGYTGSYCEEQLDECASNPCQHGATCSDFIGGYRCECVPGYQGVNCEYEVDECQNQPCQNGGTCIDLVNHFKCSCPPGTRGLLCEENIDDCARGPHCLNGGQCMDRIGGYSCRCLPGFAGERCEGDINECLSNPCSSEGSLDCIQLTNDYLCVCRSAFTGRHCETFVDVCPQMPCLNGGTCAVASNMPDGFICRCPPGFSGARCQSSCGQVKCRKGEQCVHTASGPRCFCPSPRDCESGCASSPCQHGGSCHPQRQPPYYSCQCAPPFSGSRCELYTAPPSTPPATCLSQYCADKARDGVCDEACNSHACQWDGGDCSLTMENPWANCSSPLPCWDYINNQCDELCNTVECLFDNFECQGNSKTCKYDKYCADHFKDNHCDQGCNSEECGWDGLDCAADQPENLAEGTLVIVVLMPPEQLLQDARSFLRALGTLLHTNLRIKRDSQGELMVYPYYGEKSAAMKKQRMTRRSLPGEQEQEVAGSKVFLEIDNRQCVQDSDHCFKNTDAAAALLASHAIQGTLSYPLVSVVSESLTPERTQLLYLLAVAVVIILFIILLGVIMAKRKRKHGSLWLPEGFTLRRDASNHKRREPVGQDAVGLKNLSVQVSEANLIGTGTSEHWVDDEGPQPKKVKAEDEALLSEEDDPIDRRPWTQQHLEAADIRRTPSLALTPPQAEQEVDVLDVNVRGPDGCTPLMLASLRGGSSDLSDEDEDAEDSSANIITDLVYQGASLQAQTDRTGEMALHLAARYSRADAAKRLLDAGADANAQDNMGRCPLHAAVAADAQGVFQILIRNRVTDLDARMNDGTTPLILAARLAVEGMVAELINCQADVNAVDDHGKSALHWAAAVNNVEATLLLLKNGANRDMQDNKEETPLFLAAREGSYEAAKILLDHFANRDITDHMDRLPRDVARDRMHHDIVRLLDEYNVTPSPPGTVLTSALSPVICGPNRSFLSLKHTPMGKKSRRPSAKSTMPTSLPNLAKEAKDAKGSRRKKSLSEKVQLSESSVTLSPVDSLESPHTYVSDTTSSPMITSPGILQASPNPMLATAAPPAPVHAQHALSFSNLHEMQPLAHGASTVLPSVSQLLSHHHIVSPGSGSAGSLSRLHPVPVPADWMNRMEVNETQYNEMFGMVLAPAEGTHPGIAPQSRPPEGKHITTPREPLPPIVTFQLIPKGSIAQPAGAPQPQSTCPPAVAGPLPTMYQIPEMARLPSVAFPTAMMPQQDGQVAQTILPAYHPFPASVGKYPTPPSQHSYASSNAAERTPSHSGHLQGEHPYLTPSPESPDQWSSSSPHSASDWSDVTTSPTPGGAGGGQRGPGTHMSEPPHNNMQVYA
Experiment [6] addresses Pro-neuregulin-1, membrane-bound isoform (Homo sapiens) (UniProt Q02297). The experiment can be described thus: small molecules binding neuregulin-1 protein – biochemical, small-molecule microarray, fluorescence 635/667, psychiatric disease protein project, primary screen (AID 1075).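 Note: score combines 667 nm spot fluorescence with signal to noise.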 The following applies: NRG1 binding, 635 nm fluorescence, higher = more signal.
Experiment [7] has as its system Neuregulin-1 EGF-like domain. The experiment can be described thus: small molecules binding NRG1 EGF domain – biochemical, small-molecule microarray, 635 nm fluorescence, primary screen (AID 1081).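 Note: binding of the protein to compounds printed on small-molecule microarray slides.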 To be noted: higher = more signal.
A short description of experiment [8]: FRG1 expression reporter modulators in myotubes – cell-based, C2C12 myotubes, firefly/Renilla luciferase, luminescence, FRG1 inhibition for FSHD, primary screen (AID 1084). To be noted: FRG1 promoter luciferase, higher = more signal, called active from +8 up or from −8 down.
A short description of experiment [9]: small molecules captured by biotinylated probe aFST – biochemical, small-molecule microarray, fluorescence 635/667, stem cell growth factor project, primary screen (AID 1086).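 Note: score merges 667 nm fluorescence with signal-to-noise of each printed compound spot.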 To be noted: higher = more signal.
Experiment [10] can be described thus: binders of probe aHhip on microarray, primary screen, stem cell growth factor project, biochemical, small-molecule microarray, fluorescence 635/667 (AID 1087).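 Note: score merges spot fluorescence at 667nm with spot signal to noise ratio.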 To be noted: higher = more signal.
Experiment [11] concerns PRMT1 (protein arginine N-methyltransferase 1). The experiment can be described thus: small molecules binding arginine methyltransferase PRMT1 – biochemical, small-molecule microarray, 635 nm fluorescence, primary screen (AID 1088).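 Note: binding of Prmt1 protein to compounds spotted on small-molecule microarray slides.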 To be noted: higher = more signal.
Experiment [12] can be described thus: growth effects on S. cerevisiae YJM789 – YJM789 clinical isolate, OD600, 24 h, basal, primary screen (AID 1089).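 Note: growth of clinical yeast isolate S. cerevisiae YJM 789 seeded 1000 cells per well; test concentration not given here.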 The following applies: higher = more signal, called active from +8 up or from −8 down.
Experiment [13] is described as follows: S. pombe growth modifiers, basal conditions – strain 972, OD600, 24 h, no modulator, primary screen (AID 1090).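 Note: basal condition with compound alone and no growth modifier present; test concentration not given here.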 The following applies: S. pombe 972 growth, higher = more signal, called active from +8 up or from −8 down.
Experiment [14] in a line: budding yeast growth modifiers under rapamycin – strain BY4716, OD600, 96 h, primary screen (AID 1091). Note: test concentration not given here. The following applies: S. cerevisiae BY4716 + rapamycin, higher = more signal, called active from +8 up or from −8 down.
The target of experiment [15] is Torsin-1A-interacting protein 2 (Homo sapiens) (UniProt Q8NFQ8). Put plainly: small molecules binding lysate-expressed LULL1 – cell lysate, human LULL1 lysate, 635/667 nm fluorescence, primary screen (AID 1092).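 Note: probe is lysate of COS7 cells overexpressing human LULL1; score merges per-feature 667 nm fluorescence with signal-to-noise.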 The following applies: small-molecule microarray, hLULL1 lysate binding, 635 nm fluorescence; higher = more signal.
Sequence of Torsin-1A-interacting protein 2 (Homo sapiens) (Q8NFQ8 whole entry, looked up): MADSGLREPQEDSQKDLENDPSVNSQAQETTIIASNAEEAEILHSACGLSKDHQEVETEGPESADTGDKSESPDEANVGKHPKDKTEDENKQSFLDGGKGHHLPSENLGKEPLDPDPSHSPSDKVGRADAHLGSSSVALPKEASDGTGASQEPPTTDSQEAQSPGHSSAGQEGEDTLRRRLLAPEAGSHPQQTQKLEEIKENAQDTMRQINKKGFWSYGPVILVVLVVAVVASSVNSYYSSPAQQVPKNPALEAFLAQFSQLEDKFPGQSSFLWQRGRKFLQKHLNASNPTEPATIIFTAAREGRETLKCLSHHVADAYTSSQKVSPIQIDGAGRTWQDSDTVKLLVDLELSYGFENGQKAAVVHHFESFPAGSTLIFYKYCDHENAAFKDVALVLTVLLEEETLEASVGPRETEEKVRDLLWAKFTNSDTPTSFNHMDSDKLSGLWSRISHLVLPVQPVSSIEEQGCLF
Experiment [16] can be described thus: optical density change of DRC41 E. coli – strain DRC41, OD650, 24 h, E. coli filamentation project, primary screen (AID 1093).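 Note: MC1000 strain lacking acrAB efflux and sulA so SOS filamentation is blocked; test concentration not given here.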 The following applies: E. coli DRC41 growth, higher = more signal, called active from +8 up or from −8 down.
Experiment [17] can be described thus: probe aLefty2 binding to arrayed compounds – biochemical, biotinylated probe, 635/667 nm fluorescence, primary screen (AID 1094).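 Note: score merges spot fluorescence near 667 nm with spot signal-to-noise ratio.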 To be noted: small-molecule microarray, higher = more signal.
The subject of experiment [18] is Noggin (protein binding on small-molecule microarray). The experiment can be described thus: small molecules binding Noggin protein – biochemical, 635/667 nm fluorescence, primary screen (AID 1095).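 Note: score merges 667 nm feature fluorescence with signal to noise over triplicate slides.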 To be noted: 635 nm fluorescence, higher = more signal.
Experiment [19] deals with Neurogenic locus notch homolog protein 3 (Homo sapiens) (UniProt Q9UM47). Put plainly: small molecules binding NOTCH3 protein – biochemical, 635/667 nm fluorescence, primary screen (AID 1096). The following applies: small-molecule microarray, 635 nm fluorescence, higher = more signal.
Experiment [20] in a line: probe aEGFR binding to arrayed compounds – biochemical, biotinylated probe, 635/667 nm fluorescence, primary screen (AID 1097).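 Note: probe is a biotinylated anti-EGFR antibody binding compounds printed on slides; score combines fluorescence near 667 nm and signal to noise of each spot.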 The following applies: small-molecule microarray, higher = more signal.

Sequence of Pro-neuregulin-1, membrane-bound isoform (Homo sapiens) (Q02297 whole entry, looked up, the tested form may be a part, canonical isoform): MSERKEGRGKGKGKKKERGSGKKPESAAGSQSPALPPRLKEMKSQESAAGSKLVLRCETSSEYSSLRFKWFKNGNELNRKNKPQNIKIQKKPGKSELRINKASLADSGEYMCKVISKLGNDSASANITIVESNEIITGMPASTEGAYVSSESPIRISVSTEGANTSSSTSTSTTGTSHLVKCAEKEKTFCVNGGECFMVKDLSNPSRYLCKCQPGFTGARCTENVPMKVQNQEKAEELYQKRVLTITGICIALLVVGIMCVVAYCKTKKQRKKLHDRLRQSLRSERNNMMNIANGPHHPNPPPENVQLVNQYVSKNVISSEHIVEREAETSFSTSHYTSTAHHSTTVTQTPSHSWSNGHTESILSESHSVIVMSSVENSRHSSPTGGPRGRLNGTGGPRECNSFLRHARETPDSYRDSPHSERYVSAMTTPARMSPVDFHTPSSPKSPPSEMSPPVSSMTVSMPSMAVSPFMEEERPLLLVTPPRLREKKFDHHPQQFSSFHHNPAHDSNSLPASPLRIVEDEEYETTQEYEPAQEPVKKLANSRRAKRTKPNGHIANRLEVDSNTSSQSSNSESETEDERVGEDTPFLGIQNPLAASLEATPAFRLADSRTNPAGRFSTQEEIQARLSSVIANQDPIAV

With `COC(=O)[C@@]1(Cc2ccc(OC)cc2)[C@H]2c3cc(C(=O)N(C)C)n(Cc4ccc(S(C)(=O)=O)cc4)c3C[C@H]2CN1C(=O)c1ccccc1`, the composite z-score in [1] came out at 1.12; in experiment [2], 0.325; in experiment [3], 0.27; in [4] it was 0.178; in [5], 1.24; in [6] it was 1.64. Besides, the composite z-score was 1.31 in experiment [7]; 1.46 in [9]; 0.296 in [10]; -0.142 in experiment [11]; 3.4 in experiment [15]; -0.264 in experiment [17]. Also, the values for the composite z-score in [18], in [19] and in [20] were 0.715, 1.11 and 0.0174, respectively. Moreover, the z-score in experiment [8] was -1.49 (inactive); in [12], -3.22 (inactive); in [13], -0.462 (inactive); in experiment [14] it was -0.154 (inactive); in [16], 0.0416 (inactive).

Take `CO[C@H]1O[C@H](CO)[C@@H](OC(=O)Nc2ccc(C(F)(F)F)cc2)[C@H](OC(=O)Nc2ccc3c(c2)OCO3)[C@@H]1OC(=O)Nc1ccc2c(c1)OCO2`: the composite z-score in [1] was -0.139; in [2] it was 1.62; in [3], 0.0666; in experiment [4], 1.22; in [5] it was 1.51; in [6] it was 1.76. Also, the composite z-score in experiment [7] was 1.29; in experiment [9], -0.0167; in experiment [10], 0.124; in experiment [11] it was 1.54; in experiment [15], 3.11; in experiment [17], -0.0021. Further, the composite z-score in experiment [18] is 0.476; in [19], 1.08; in [20], 0.0869. Moreover, the z-score in experiment [8] was 3.93 (inactive); in [12] it was 2.76 (inactive); in experiment [13], 0.942 (inactive); in experiment [14], 10 (active); in [16], 2.24 (inactive).

Regarding `CCC[C@@H]1C[C@@]1(CCC)[C@@H](NS(=O)(=O)c1cccc2cccnc12)c1ccc(Cl)cc1`, the composite z-score is 0.561 in experiment [1]; -0.754 in [2]; 0.0367 in [3]; 0.0835 in experiment [4]; 0.763 in experiment [5]; 0.858 in [6]. The composite z-score in experiment [7] is 0.917; in [9] it was 0.855; in [10], -0.0729; in experiment [11] it was 0.0685; in [15], 2.66; in experiment [17], 0.0763. The composite z-score in [18] was -1.22; in experiment [19], 0.296; in [20] it was -0.136. Besides, the z-score is -3.58 (inactive) in [8]; 0.788 (inactive) in [12]; 1.01 (inactive) in experiment [13]; 0.478 (inactive) in experiment [14]; -1.01 (inactive) in [16].

Consider `COC(=O)[C@@]1(Cc2ccc(OC)cc2)[C@H]2c3cc(C(=O)N4CCCC4)n(CCN4CNCC4=O)c3C[C@H]2CN1C(=O)c1ccccc1`, for which the composite z-score was 2.52 in experiment [1]; 0.873 in experiment [2]; 0.797 in experiment [3]; 1.22 in experiment [4]; 1.4 in experiment [5]; 1.78 in [6]. In addition, the composite z-score in experiment [7] was 1.45; in [9], 2.37; in experiment [10] it was 3.13; in experiment [11], -0.871; in experiment [15], 3.77; in experiment [17], 1.42. Besides, the composite z-score was -0.364 in experiment [18], 0.293 in experiment [19] and 1.15 in experiment [20]. The z-score in experiment [8] was 0.632 (inactive); in [12], 0.503 (inactive); in experiment [13], 0.706 (inactive); in [14] it was 0.429 (inactive); in experiment [16] it was -0.977 (inactive).
